Measurements from PubChem BioAssay (Tox21).
Inconclusive results are not listed. Entries that show only a call come without a potency. Values without a mark were called inactive. The source made the active and inactive calls. The call rests on the fitted dose curve.

Experiment: p53 small molecule agonists, cell-based qHTS assay with human liver microsomes (AID 1963577);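 further: p53 response element beta-lactamase reporter cells with liver microsomes plus NADPH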
Conditions: HCT-116 p53RE-bla with human liver microsomes, ratio, 16 h; series mostly up to 66 µM
Description: National Center for Advancing Translational Sciences [NCATS]
Division of Preclinical Innovation [DPI]
U.S. Environmental Protection Agency [EPA]
National Institutes of Environmental Health Sciences [NIEHS]
National Toxicology Program [NTP]
U.S. Food and Drug Administration [FDA]
p53, a tumor suppressor protein, is activated following cellular insult, including DNA damage and other cellular stresses. The activation of p53 regulates cell fate by inducing DNA repair, cell cycle arrest, apoptosis, or cellular senescence. The activation of p53, therefore, is a good indicator of DNA damage and other cellular stresses. […] The activation of the reporter gene under culture conditions can be detected by fluorescence intensity.
Tox21 Assay Protocol Summary:
The p53RE-bla cells were dispensed at 4,000cells/3ul/well in 1536-well black-clear bottom plates. After the assay plates were incubated at 37 C, 5% CO2 incubator for 5 hours, 23 nL of compounds dissolved in DMSO, positive controls or DMSO only was transferred to the assay plate. Following compound addition, 3 uL of human liver microsomes (XenoTech, Kansas City, KS) at final concentration of 0.5 mg/mL and 1uL of Beta-Nicotinamide adenine dinucleotide 2-phosphate (NADPH) at final concentration of 0.5 mg/mL were transferred to the assay plate. The plates were incubated at 37 C for 16 hours. 1 uL of LiveBLAzer detection mixture was added to each well and the plates were incubated at room temperature in the dark for 2 h.

| SMILES | Potency | activation |
| --- | --- | --- |
| CNCCCC12CCC(c3ccccc31)c1ccccc12 | inactive |  |
| O=C(O)CONC(=O)c1ccccc1 | inactive |  |
| CC(=O)c1cccc([N+](=O)[O-])c1 | inactive |  |
| NCCNCCO | inactive |  |
| O=c1[nH]c2cc(C(F)(F)F)c(N3CCOCC3)cc2n(CP(=O)(O)O)c1=O | inactive |  |
| CCC(C(=O)OCCOCCN(CC)CC)c1ccccc1 (stereo not given) | inactive |  |
| CC(=O)Nc1ncc([N+](=O)[O-])s1 | inactive |  |
| Cc1cccc(Cl)c1 | inactive |  |
| [Cl][In]([Cl])[Cl] | inactive |  |
| O=C1CCC(=O)N1 | inactive |  |
| CCC(C)(O)CCC=C(C)C (stereo not given) | inactive |  |
| CC(=O)CC(=O)Nc1ccccc1C | inactive |  |
| COc1cccc2c1C(=O)c1c(O)c3c(c(O)c1C2=O)C[C@@](O)(C(=O)CO)C[C@@H]3O[C@H]1C[C@H](N)[C@H](O)[C@H](C)O1 | inactive |  |
| CCCCc1ccc(Cl)cc1 | inactive |  |
| C[N+](C)(C)CC[N+]1(C)Cc2c(Cl)c(Cl)c(Cl)c(Cl)c2C1 | inactive |  |
| O=C(/C=C/c1ccccc1)OCc1ccccc1 | inactive |  |
| COC(=O)N[C@H](C(=O)N[C@@H](Cc1ccccc1)[C@@H](O)CN(Cc1ccc(-c2ccccn2)cc1)NC(=O)[C@@H](NC(=O)OC)C(C)(C)C)C(C)(C)C | inactive |  |
| c1ccc2c(c1)CCc1ccccc1N2 | inactive |  |
| O=C(c1ccccc1O)c1ccccc1O | inactive |  |
| CSc1cnccn1 | inactive |  |

| SMILES | Potency | activation |
| --- | --- | --- |
| CC(C)(O)C#CC(C)(C)O | inactive |  |
| CCO[Si](OCC)(OCC)c1ccccc1 | inactive |  |
| O=[N+]([O-])c1ccc(F)cc1F | inactive |  |
| CC(=O)C(C)O (stereo not given) | inactive |  |
| CN(C)c1ccc(/C=C/c2ccc([N+](=O)[O-])cc2)cc1 |  | -2.79% [at 5.99 µM] |
| CC(C)CC(O)Cc1ccccc1 (stereo not given) | inactive |  |
| C=CC(C)CCC=C(C)C (stereo not given) | inactive |  |
| Clc1cccc(Cl)c1NC1=NCCN1 | inactive |  |
| CCCCCCCCCCCCCCO | inactive |  |
| CC(=O)N(c1onc(C)c1C)S(=O)(=O)c1ccc(N)cc1 | inactive |  |
| CCC1COC(=O)O1 (stereo not given) | inactive |  |
| C/C(=C(\CCO)SS/C(CCO)=C(\C)N(C=O)Cc1cnc(C)nc1N)N(C=O)Cc1cnc(C)nc1N | inactive |  |
| COc1cc(C(=O)NCc2ccc(OCCN(C)C)cc2)cc(OC)c1OC | inactive |  |
| F[Si-2](F)(F)(F)(F)F | inactive |  |
| CCCC(=O)Nc1ccc(O)c(C(C)=O)c1 | inactive |  |
| COc1cc(C)c(Cc2cnc(N)nc2N)cc1OC | inactive |  |
| CCCCCCCCCCCCCCC(=O)NC(CO)CCCCCCCCCCCCCC (stereo not given) | inactive |  |
| C[N+](C)(C)CC(O)CCl (stereo not given) | inactive |  |
| Oc1cc(O)c2c(c1)O[C@H](c1ccc(O)c(O)c1)[C@H](O)C2 | inactive |  |
| O=c1n(CCCN2CCN(c3cccc(Cl)c3)CC2)nc2ccccn12 | inactive |  |
